Results on 68 molecules are retold here after PubChem BioAssay AID651593 (National Center for Advancing Translational Sciences (NCATS), 2012).

Screen size: about 1,100 compounds; about 860 (78%) were called active. About 19% were inconclusive and are not listed. The call rests on the fitted dose curve; in most records, active means well fitted activation curve with a large enough effect; inconclusive means small, poorly fitted or top-dose-only effect; inactive means flat fitted curve, though single readings scatter. So high a share suggests a set chosen from earlier hits. The list shows a part of the results.
Potency means the concentration at half of the fitted maximal effect.

The assay can be described thus: qHTS of Nrf2 Activators: Hit Validation in Primary Assay. Further: nearly all actives have a fitted effect of over 70% in size. On activation: 0% is about no effect. The following applies: Nrf2/ARE reporter cell assay; Potency: activation; series mostly up to 46.1 µM; activation: at the top concentration. The essentials: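 AREc32 cells stably carrying an ARE-driven firefly luciferase, plated overnight, then exposed 24 h at 37 °C to compounds at several concentrations. ARE activation read as luminescence with Steady-Glo after 30 min at room temperature.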
As to `COC(=O)c1sccc1NC(=O)c1ccc(Br)s1`, the Potency is 7.31 µM (active). Still for that read-out and setting: the figure for `Nc1c(C(=O)C2CC2)sc2nc(-c3cccs3)cc(C(F)(F)F)c12` is 2.91 µM (active); for `O=c1oc2ccccc2nc1/C=C(\O)c1ccc(Br)cc1` it is 20.6 µM (active). The same measure, in the same setting: the figure for `CC(/C=C/c1ccco1)=N\NC(=O)CNc1ccc2ccccc2c1` is 16.4 µM (active); for `O=c1oc2ccc(Cl)cc2nc1/C=C(\O)c1ccco1` it is 14.6 µM (active); for `O=C(NCC1CCCO1)c1ccc([N+](=O)[O-])o1` (stereo not drawn) it is 23.1 µM (active). The same measure, in the same setting: the figure for `Cc1ccc2ccc(C3C(=O)c4ccccc4C3=O)nc2c1` is 1.64 µM (active). With `O=C(CCS(=O)(=O)c1ccccc1)Nc1nc2c(s1)COc1ccccc1-2`, the Potency was 6.51 µM (active). Consider `CCn1c(=NC(=O)c2ccco2)sc2cccc(F)c21`, for which the Potency was 1.3 µM (active).

Take `O=C(CSc1nccc(-c2cccs2)n1)Nc1cccc(Cl)c1Cl`: the Potency was 2.31 µM (active). For the molecule `Nc1nc(Nc2cccc(Cl)c2)nc(NCCO)c1[N+](=O)[O-]`, the Potency is 2.59 µM (active).

Take `FC(F)(F)c1cc(-c2ccco2)nc(NCc2ccco2)n1`: the Potency was 11.6 µM (active).

For `O=C1NC(=Nc2ccccc2)S/C1=C\C=C\c1ccco1`, the Potency was 2.31 µM (active). Still for that read-out and setting: next, `COc1cc(/C=N/Nc2nc3ccccc3s2)ccc1OC(=O)c1ccccc1F`: 4.61 µM (active).

Consider `COC(=O)c1cc(=O)nc(NN=Cc2ccco2)s1`, for which the Potency is 0.58 µM (active). On to `COc1ccc2oc3ccccc3c(=O)c2c1`, for which the Potency was 23.1 µM (active).

Consider `N/C(=N\OC(=O)c1cc(Cl)ccc1Cl)c1cccnc1`, for which the Potency was 2.59 µM (active). Same read-out and setting: next, `Cc1ccc(C)c(NC(=O)COC(=O)c2cc(=O)c3ccccc3o2)c1`: 20.6 µM (active). Still for that read-out and setting: next, `CSc1nc(Oc2ccc(Cl)cc2)c2sccc2n1`: 6.51 µM (active). For the molecule `Cc1cc(N/N=C/c2c(O)ccc3ccccc23)nc(-c2ccccc2O)n1`, the “activation” value was 12.2% (inactive). As to `Clc1nc(-c2ccccc2)cc(-c2ccccc2)n1`, the Potency is 4.11 µM (active). On the same count and under the same terms, next, `O=C(Nc1nccc(-c2cccs2)n1)c1cccs1`: 2.59 µM (active). The same measure, in the same setting: next, `O=C(N/N=C\c1ccco1)Nc1cccc(Cl)c1`: 2.31 µM (active); `C=CCn1c(SCC(C)=O)nc2scc(-c3ccco3)c2c1=O`: 0.731 µM (active). Same read-out and setting: the figure for `O=[N+]([O-])c1cccc(N2Cc3ccccc3C2)c1` is 20.6 µM (active); for `O=[N+]([O-])c1cc(-c2nc(-c3ccccc3)no2)ccc1NCc1cccnc1` it is 2.31 µM (active). In the case of `O=C(Cn1cnc2scc(-c3cccc([N+](=O)[O-])c3)c2c1=O)NCc1ccco1`, the Potency is 7.31 µM (active).

As to `COc1ccc(Cl)cc1NC(=O)c1cc(-c2ccco2)on1`, the Potency was 2.59 µM (active).

Consider `Cn1c(=O)n(C)c2cc(NC(=O)c3cccc([N+](=O)[O-])c3)c(Br)cc21`, for which the Potency was 13 µM (active).

On to `O=C(Nc1cc(-c2nc3cc(Cl)ccc3o2)ccc1Cl)c1ccco1`, for which the Potency was 1.3 µM (active). Regarding `O=C(CSc1nnc(-c2cccnc2)o1)c1cc2ccccc2oc1=O`, the Potency is 18.4 µM (active). The same measure, in the same setting: next, `CC(=O)Nc1nc2cccc([N+](=O)[O-])c2s1`: 1.84 µM (active); `Cc1ccc(NC(=O)CC2S/C(=N/N=C/c3ccco3)NC2=O)cc1Cl` (stereo not drawn): 1.03 µM (active).

On to `CN1CCN(CCCNC(=O)c2cc3c(=O)n(C)c4ccccc4c3s2)CC1`, for which the Potency is 8.2 µM (active). The same measure, in the same setting: the figure for `O=[N+]([O-])c1ccccc1C=CC=NN=Cc1ccccc1O` is 3.26 µM (active). Same read-out and setting: next, `C(=Cc1cnnc2ccccc12)c1ccccc1`: 2.91 µM (active). `Cc1ccccc1C(=O)Nc1nc2c(C)csc2c(=O)s1`: the Potency is 2.91 µM (active).

`O=C(Nc1cnc2ccccc2c1)c1ccco1`: the Potency is 2.91 µM (active). The same measure, in the same setting: next, `Clc1cc(-c2ccccc2)nc(-c2ccccc2)n1`: 5.8 µM (active); `Cc1csc2c(=O)sc(NC(=O)c3ccc(F)cc3Cl)nc12`: 2.59 µM (active). Still for that read-out and setting: the figure for `COc1ccc2c(c1)C1=NN(/C(C)=C/C(C)=O)C(c3cccc(F)c3)C1CC2` (stereo not drawn) is 5.8 µM (active). Still for that read-out and setting: the figure for `CC(=O)c1cc2c(cc1NC(=O)CSc1nc3ccccc3o1)OCO2` is 8.2 µM (active); for `O=C(Nc1cc(-c2nc3ncccc3o2)ccc1Cl)c1cccs1` it is 4.11 µM (active). Consider `O=C(Nc1ncc2c(n1)CC(c1ccco1)CC2=O)c1ccc(Cl)cc1` (stereo not drawn), for which the Potency was 9.2 µM (active). Same read-out and setting: next, `O=C(Nc1cc(Cl)ccc1-n1cncn1)c1ccco1`: 10.3 µM (active); `COc1cc(-c2noc(-c3cccs3)n2)cc(OC)c1OC`: 13 µM (active); `N#C/C(=C\c1ccccc1[N+](=O)[O-])c1nc(C2CC2)cs1`: 11.6 µM (active). Same read-out and setting: next, `CC1(O)c2ccccc2C(=O)N1CCc1ccccc1F` (stereo not drawn): 5.8 µM (active). On the same count and under the same terms, next, `CCn1c(/C=C/c2ccccc2[N+](=O)[O-])nc2ccccc2c1=O`: 3.66 µM (active); `COc1ccc(N2CCCC2)c(NC(=O)c2ccc([N+](=O)[O-])o2)c1`: 6.51 µM (active). Consider `COc1ccc(Cl)cc1C(=O)NC(=S)Nc1nc(C)cc(C)n1`, for which the “activation” value is 5.97% (inactive).

As to `Cc1[nH]c2ccccc2c1N=Nc1ccccc1C(=O)O`, the Potency is 2.59 µM (active).

For `Cc1[nH]c2ccccc2c1N=Nc1ccccc1F`, the Potency was 4.11 µM (active). For the molecule `O=C1N/C(=N\N=C\c2ccco2)SC1Cc1ccc(F)cc1` (stereo not drawn), the Potency was 0.731 µM (active). With `COC(=O)c1ccccc1NC(=O)c1cccs1`, the Potency is 14.6 µM (active). With `O=C(Nc1cccnc1)C1(F)C(F)(F)C(F)(F)C(F)(F)C(F)(F)C1(F)F`, the Potency was 14.6 µM (active). Regarding `Cn1c(N/N=C/c2cccs2)cc(=O)n(C)c1=O`, the Potency was 2.59 µM (active). With `COc1cccc(/C=C2/CCC(CN(C)C)C2=O)c1` (stereo not drawn), the Potency is 3.66 µM (active).

As for `COc1ccc(OC)c2sc(NC(=O)CCS(=O)(=O)c3ccccc3)nc12`, the Potency is 3.26 µM (active). As to `Oc1ccccc1-n1nc2ccc3nonc3c2n1`, the Potency was 11.6 µM (active). `O=C(NC(=S)Nc1ccccc1O)c1ccccc1Cl`: the Potency was 2.31 µM (active). Regarding `S=c1[nH]nc(-c2ccccc2)n1/N=C/C=C/c1ccco1`, the “activation” value is 29.9% (inactive).

In the case of `Clc1ccc(C=Cc2ccccn2)c(Cl)c1`, the Potency is 3.66 µM (active). The same measure, in the same setting: next, `CC(C)C(=O)Nc1nnc(-c2ccco2)s1`: 5.8 µM (active); `CC(=O)c1cc2c(cc1NC(=O)c1ccco1)OCCO2`: 3.66 µM (active); `CCn1c(=N)n(CC(=O)c2cccc([N+](=O)[O-])c2)c2ccccc21`: 2.31 µM (active). Take `COc1ccc(Cl)cc1C(=O)O/N=C(\N)c1ccccn1`: the Potency is 2.91 µM (active). On the same count and under the same terms, next, `COc1cc(C=C(c2nc3ccccc3s2)c2nc3ccccc3s2)ccc1O`: 7.31 µM (active).
